Sfp inh: Sfp phosphopantetheinyl transferase inhibition | Q9F4F7 | Biochemical Sfp PPTase activity, qHTS | actives 3.5% (n = 310,000) | AID 1490 | Potency, µM, without a hit: largest response in the series, negative = inhibition, hits mostly inhibitors;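 note: the enzyme is Sfp with the accession as filed and its product quenches rhodamine fluorescence; 0% = enzyme reaction without inhibitor and -100% = no enzyme wells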
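With Hepes-Na pH 7.6 buffer containing 10 mM MgCl2, Sfp (15 nM) modified BHQ-2-YbbR (12.5 uM) using rhodamine-CoA (5 uM). Two reads 30 minutes apart at 525/598 nm yielded each well's rate.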
VDR inhibitor: inhibitors of human vitamin D receptor; actives 0.93% (n = 400,000); VDR-SRC2-3 peptide fluorescence polarization, 2 h; P11473; Potency, µM, for inactives: max response, negative = inhibition, hits mostly inhibitors; note: % is set by controls: 0 for no effect and ±100 for the full control effect
Target sequence (P11473 whole entry, looked up): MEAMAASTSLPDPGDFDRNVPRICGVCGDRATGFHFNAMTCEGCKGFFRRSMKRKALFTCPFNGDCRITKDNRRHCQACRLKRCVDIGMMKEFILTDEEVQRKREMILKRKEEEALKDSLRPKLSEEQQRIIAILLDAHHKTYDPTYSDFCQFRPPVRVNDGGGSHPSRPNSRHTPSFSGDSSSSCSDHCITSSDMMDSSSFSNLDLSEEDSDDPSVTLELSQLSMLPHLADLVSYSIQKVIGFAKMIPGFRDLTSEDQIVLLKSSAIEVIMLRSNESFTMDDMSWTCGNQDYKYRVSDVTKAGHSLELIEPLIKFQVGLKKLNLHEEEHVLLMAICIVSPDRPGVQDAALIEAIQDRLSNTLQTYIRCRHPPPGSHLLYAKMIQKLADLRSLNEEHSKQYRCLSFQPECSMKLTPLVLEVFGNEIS
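Fluorescence polarization assay measuring small-molecule disruption of VDR binding to the coregulator peptide SRC2-3. Compounds were pin-transferred (23 nl) into the reagent mix and incubated 2 h at room temperature before reading.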
G9a block: blocks human histone lysine methyltransferase G9a | actives 8.8% (n = 350,000) | Q96KQ7 | G9a H3K9 monomethylation, AlphaScreen, 2 h | Potency, µM (series often up to 102 µM), for the others: at the top dose activity, negative = inhibition, usual class: inhibitors | AID 504332; note: % is set by controls: 0 for no effect and ±100 for the full control effect; nearly all actives have a fitted effect of over 75% in size
Target sequence (Q96KQ7 913-1193 limits assumed): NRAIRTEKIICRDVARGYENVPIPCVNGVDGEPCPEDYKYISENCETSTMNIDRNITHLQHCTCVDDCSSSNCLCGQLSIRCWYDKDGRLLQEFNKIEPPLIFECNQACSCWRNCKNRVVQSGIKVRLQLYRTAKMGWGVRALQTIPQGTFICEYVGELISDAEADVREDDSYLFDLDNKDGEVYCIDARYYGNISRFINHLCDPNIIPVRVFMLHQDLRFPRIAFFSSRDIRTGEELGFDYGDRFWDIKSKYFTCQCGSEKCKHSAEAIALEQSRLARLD
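Compounds were preincubated with 20 nM G9a for 15 min, after which biotinylated H3K9 peptide (500 nM) and SAM (20 uM) started a 2 h room-temperature reaction. Monomethylated product was quantified by antibody-based AlphaScreen chemiluminescence.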
12-LOX inh: inhibitors of human 12S-lipoxygenase ALOX12. purified 12hLO, xylenol orange hydroperoxide absorbance. Potency, µM (doses to about 108 µM), inactives show at the highest dose activity change, negative = inhibition, hits mostly inhibitors. P18054. actives 1.1% (n = 580,000); note: % is set by controls: 0 for no effect and ±100 for the full control effect
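Hydroperoxide product was detected by ferrous iron/xylenol orange as the 573 to 405 nm absorbance ratio. Arachidonic acid at 40 uM (final) was turned over for 30 min at room temperature by 150 nM human 12hLO, pH 7.0 Hepes buffer, after 15 min compound preincubation.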
GRP78 ERSR act: inducers of ER stress response in human glioma cells | U87-MG GRP78 promoter luciferase reporter, 16 h | Potency, µM, inactives show at the highest dose activation, most hits filed as activators | actives 0.02% (n = 420,000) | AID 602332; note: series mostly up to about 76 µM; % of control where 0% means no effect; nearly all actives have a fitted effect of over 35% in size
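Stably transfected U87-MG human glioma cells carrying a GRP78-based luminescent sensor were seeded at 1000 cells/well, pin-dosed with compounds and incubated 16 h. Luciferase reagent was then added, and end-point luminescence was read after 10 min at room temperature.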
The depositor's hits bear a star; [ ] = another dose, or the depositor's remark. Only a selection was taken, and hits are over-represented in it overall. Calls come from the whole dose curve; as a rule, active = well fitted curve in the direction sought with a large enough effect; inconclusive = small, poorly fitted or top-dose-only effect, or another doubt; inactive = no such curve, though single readings can be large; an effect the other way counts as inactive or inconclusive. Potency is the fitted concentration of half-maximal effect.

What do the screens show for `CCCCCCCC1C(=O)CC(c2ccccc2)NC1c1ccccc1` (stereo not given)?
12-LOX inh: 2%

Results for CC(=O)c1ccc(-n2c(CCC(=O)O)ccc2-c2cccs2)cc1 ?
Sfp inh: 20µM*; VDR inhibitor: inconclusive; G9a block: 14µM*; 12-LOX inh: inconclusive; GRP78 ERSR act: 0%

How did COc1cc(NC(=O)CN2CCN(c3ccccn3)CC2)cc(OC)c1OC do in these assays?
Sfp inh: 13%; VDR inhibitor: -9%; G9a block: 45µM*; 12-LOX inh: -2%; GRP78 ERSR act: -5%

How did Cc1ccsc1C(=O)N1CCCn2cc(-c3cccc(C#N)c3)nc21 do in these assays?
12-LOX inh: 60%

How did Nc1c(Cl)ncnc1N/N=C/c1ccc(O)cc1 do in these assays?
Sfp inh: 56µM*; VDR inhibitor: -1%; G9a block: 8%[59 µM]; 12-LOX inh: 10%; GRP78 ERSR act: 4%

Results for CC1=C(C(=O)OCC2CCCO2)C(c2ccc(C)o2)C2=C(CC(c3ccc(F)cc3)CC2=O)N1 (stereo not given) ?
Sfp inh: -16%; VDR inhibitor: -25%; G9a block: 0%[12.7 µM]; GRP78 ERSR act: -4%

Results for O=C(CCC(=O)c1ccc2c(c1)OCCCO2)NC1CCCCCC1 ?
12-LOX inh: -7%

How did CC1(C)Cc2nc3sc(C(=O)O)c(N)c3cc2CS1 do in these assays?
Sfp inh: -23%; G9a block: 50µM*

How did COc1ccc(CN2CCc3ccccc3C2)cc1Br do in these assays?
Sfp inh: 79µM*; VDR inhibitor: 5%; G9a block: 2.2µM*; 12-LOX inh: 0%; GRP78 ERSR act: -1%

What do the screens show for `OC(C#Cc1ccccc1)(c1ccccc1)c1ccccc1`?
VDR inhibitor: 13%; 12-LOX inh: inconclusive; GRP78 ERSR act: 10%

What do the screens show for `CN(Cc1ccc(F)cc1)S(=O)(=O)c1cccc2nsnc12`?
12-LOX inh: 56%

Results for Cc1ncc(-c2ccc(C)c(S(=O)(=O)Nc3ccc(OC(F)(F)F)cc3)c2)o1 ?
12-LOX inh: -12%

Results for Clc1ccc(-n2cccc2CN2CCc3c([nH]c4ccccc34)C2c2ccccn2)nc1 (stereo not given) ?
Sfp inh: -13%; VDR inhibitor: -5%; G9a block: 18µM*; 12-LOX inh: -8%; GRP78 ERSR act: -3%

What do the screens show for `COc1ccc(/C=C2/SC(=S)N(CCCC(=O)Nc3ccccc3C(=O)O)C2=O)cc1`?
Sfp inh: 27%; VDR inhibitor: inconclusive; G9a block: 79µM*; 12-LOX inh: inconclusive; GRP78 ERSR act: -16%

How did Cc1ccc(C(=O)/C=C/c2cc(C)c(O)c(C)c2)o1 do in these assays?
12-LOX inh: 33%

Results for CCOC(=O)/C=C/C(=O)N1CCN(C(=O)/C=C/C(=O)OCC)CC1 ?
Sfp inh: 8%; VDR inhibitor: 9%; G9a block: 56µM*; 12-LOX inh: 0%; GRP78 ERSR act: 0%

How did COc1cc(-c2csc(C)n2)ccc1O do in these assays?
Sfp inh: 10%; VDR inhibitor: 2%; G9a block: -1%[12.7 µM]; 12-LOX inh: 0%; GRP78 ERSR act: 3%

Results for Cc1ncsc1CCC(=O)N1CCC2(CCNCC2)CC1 ?
12-LOX inh: 16µM*

What do the screens show for `CCN(Cc1ccccc1)C(c1cc2ccc(C)cc2[nH]c1=O)c1nnnn1CCOC` (stereo not given)?
Sfp inh: 14%; VDR inhibitor: -17%; G9a block: 35µM*; 12-LOX inh: inconclusive; GRP78 ERSR act: 1%

Results for CN1CCN(c2ccc(NC(=O)Cc3ccccc3)cc2)CC1 ?
Sfp inh: 19%; VDR inhibitor: 9%; G9a block: -30%[12.7 µM]; 12-LOX inh: 75%[57.4 µM]; GRP78 ERSR act: -1%

What do the screens show for `COC(=O)C1=C(C)NC(=O)NC1c1ccc(OC)cc1` (stereo not given)?
12-LOX inh: 8%

Results for COCCN(C(=O)CSc1nc2ccc(C)cc2[nH]1)c1c(N)n(Cc2ccccc2)c(=O)[nH]c1=O ?
Sfp inh: -9%; VDR inhibitor: 20%; G9a block: inconclusive; 12-LOX inh: -10%; GRP78 ERSR act: -4%

Results for O=S(=O)(NCC1(c2ccccc2)CC1)c1ccccc1F ?
12-LOX inh: 8%

What do the screens show for `Cc1[nH]c(=S)sc1Cc1cccc(C(F)(F)F)c1`?
12-LOX inh: 25µM*

How did Cc1nn(C)c(C)c1CCN(C)C(=O)C1CCCCC(=O)N1 (stereo not given) do in these assays?
12-LOX inh: 14%

Results for COc1c(Cl)cc(Cl)cc1CNCc1cccnc1 ?
12-LOX inh: -67%

How did CC1CCN(c2ccc(C(=O)O)cc2NS(=O)(=O)c2ccc(Br)cc2)CC1 do in these assays?
Sfp inh: -13%; VDR inhibitor: -21%; G9a block: 28µM*; 12-LOX inh: inconclusive; GRP78 ERSR act: -2%

How did NC1=NC(c2c[nH]c3ccccc23)n2c(nc3ccccc32)N1 (stereo not given) do in these assays?
12-LOX inh: 6%

Results for CCOC(=O)c1cc(-c2ccc(OC(F)F)cc2)nc2c1c(=O)[nH]c(=O)n2C ?
Sfp inh: -1%; VDR inhibitor: -1%; G9a block: 5%[59 µM]; 12-LOX inh: 3%; GRP78 ERSR act: -4%

How did O=c1[nH]c(=S)[nH]c2c1C(c1cc([N+](=O)[O-])c(N3CCOCC3)cc1N1CCOCC1)O2 (stereo not given) do in these assays?
Sfp inh: 2%; VDR inhibitor: 1%; G9a block: 45µM*; 12-LOX inh: inconclusive; GRP78 ERSR act: -1%

Results for CCOC(=O)c1c(N)ssc1=S ?
Sfp inh: 22µM*; VDR inhibitor: -26%; G9a block: 1µM*; 12-LOX inh: inconclusive; GRP78 ERSR act: -1%

How did Cc1cc(/C=N/n2cnnc2)c(C)n1-c1ccc(C(=O)O)cc1 do in these assays?
Sfp inh: 21%; VDR inhibitor: 7%; G9a block: 1%[59 µM]; 12-LOX inh: -3%; GRP78 ERSR act: -3%

Results for CCc1ccc(N2C(=O)C3ON(c4ccccc4)C(c4ccco4)C3C2=O)cc1 (stereo not given) ?
Sfp inh: 8%; VDR inhibitor: -4%; G9a block: 50µM*; 12-LOX inh: 0%; GRP78 ERSR act: 5%

What do the screens show for `OC(CNCCc1ccccc1)COc1ccc(OCC(O)CNCCc2ccccc2)cc1` (stereo not given)?
Sfp inh: -4%; VDR inhibitor: 5%; 12-LOX inh: 0%; GRP78 ERSR act: -9%

What do the screens show for `CCOC(=O)C(CC)Sc1nc2c(c(=O)[nH]c(=O)n2C)n1C/C=C(/C)Cl` (stereo not given)?
Sfp inh: 14µM*; VDR inhibitor: 32µM*; G9a block: inconclusive; 12-LOX inh: inconclusive; GRP78 ERSR act: 3%

What do the screens show for `Nc1ccc(Br)c2cccnc12`?
Sfp inh: -25%; VDR inhibitor: -12%; G9a block: 32µM*; 12-LOX inh: -4%; GRP78 ERSR act: -3%

How did CC(=O)Nc1ccc(NC(=O)CC2C(=O)N(C3CCCCC3)c3nc4ccccc4n32)cc1 (stereo not given) do in these assays?
12-LOX inh: 3%

Results for COc1ccc(CN2Cc3[nH]cnc3C[C@H]2C(=O)NCc2ccccc2)c2ccccc12 ?
12-LOX inh: -12%[176 µM]

What do the screens show for `CCCOc1ccc(C(=O)c2nc3c(n2O)CCCCC3)cc1`?
Sfp inh: -7%; VDR inhibitor: 20%; G9a block: -20%[12.7 µM]; 12-LOX inh: -15%; GRP78 ERSR act: -5%

Results for CC(C)=NNC(=O)c1ccccc1 ?
12-LOX inh: 39%

Compound activity as filed in PubChem BioAssay.
